The results in this text go back to paper PMC4081100, “A DNA-binding-site landscape and regulatory network analysis for NAC transcription factors in Arabidopsis thaliana”.

What all share (assay): universal protein binding microarray (PBM); transcription factors of Arabidopsis thaliana; high values mean tight binding
One test deals with GST-WRKY1(266-371) (Arabidopsis thaliana, UniProt Q9SI37 266-371). Conditions: protein: recombinant; tags: GST; dsDNA, one strand shown. An outline of the steps:
(§1)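 For zinc-finger proteins, zinc acetate was added while GST-tagged NAC-domain, full-length or DNA-binding-domain proteins were induced in cells. Purification used glutathione–Sepharose 4B, and quantification used A280 or anti-GST western blot. Custom all-10-mer Agilent 4 × 180K arrays, made double-stranded by primer extension, each received a protein at 200 to 500 nM final in duplicate. Scoring covered gapped and ungapped 8-mers, with binding given as the normalised enrichment score (E-score).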

A further test deals with GST-NTL6(1-168) (Arabidopsis thaliana, UniProt Q9SCK6 1-168). Conditions: protein: recombinant; tags: GST; chain copies: 2; dsDNA, one strand shown. An outline of the steps:
as §1

For the next test, the target named is T1, GST-ANAC092(1-176) (Arabidopsis thaliana, UniProt Q9FKA0 1-176).
T1 sequence: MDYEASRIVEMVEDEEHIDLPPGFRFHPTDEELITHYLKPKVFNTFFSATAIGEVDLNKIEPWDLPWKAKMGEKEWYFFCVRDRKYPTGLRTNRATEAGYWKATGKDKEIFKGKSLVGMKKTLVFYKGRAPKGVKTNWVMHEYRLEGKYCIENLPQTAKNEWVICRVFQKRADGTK
As to conditions: protein: recombinant; tags: GST; chain copies: 2; dsDNA, one strand shown. The method, boiled down: as §1

In another test the target is T2, GST-ATAF1 NAC domain (Arabidopsis thaliana, UniProt Q39013 7-158).
T2 sequence: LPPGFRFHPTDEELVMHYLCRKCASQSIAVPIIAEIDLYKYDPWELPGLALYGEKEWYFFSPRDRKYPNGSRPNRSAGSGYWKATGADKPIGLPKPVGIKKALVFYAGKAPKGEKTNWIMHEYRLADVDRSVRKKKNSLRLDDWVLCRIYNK
Conditions: protein: recombinant; tags: GST; chain copies: 2; dsDNA, one strand shown. The method, boiled down: as §1

Test [1] deals with T3, GST-ANAC092(1-285) full length (Arabidopsis thaliana, UniProt Q9FKA0 1-285).
T3 sequence: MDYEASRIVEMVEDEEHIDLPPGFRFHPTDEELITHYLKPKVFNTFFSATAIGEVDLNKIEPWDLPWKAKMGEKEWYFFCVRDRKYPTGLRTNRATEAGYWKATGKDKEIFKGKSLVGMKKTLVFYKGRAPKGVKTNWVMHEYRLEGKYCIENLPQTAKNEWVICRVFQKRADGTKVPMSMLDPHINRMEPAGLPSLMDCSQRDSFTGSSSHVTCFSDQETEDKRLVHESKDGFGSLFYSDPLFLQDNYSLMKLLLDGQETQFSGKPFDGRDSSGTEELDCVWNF
Conditions: protein: recombinant; tags: GST; chain copies: 2; dsDNA, one strand shown. The method, boiled down: as §1

For another test, the target named is T4, GST-NST2(1-184) (Arabidopsis thaliana, UniProt Q9M274 1-184).
T4 sequence: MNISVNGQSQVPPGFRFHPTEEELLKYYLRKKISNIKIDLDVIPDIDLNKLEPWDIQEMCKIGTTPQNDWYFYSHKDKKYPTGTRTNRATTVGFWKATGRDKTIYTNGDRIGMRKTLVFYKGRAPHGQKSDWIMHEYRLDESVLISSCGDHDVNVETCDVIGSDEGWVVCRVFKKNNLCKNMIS
Conditions: protein: recombinant; tags: GST; chain copies: 2; dsDNA, one strand shown. The method, boiled down:
as §1

Sequence of GST-NTL6(1-168) (Q9SCK6 1-168): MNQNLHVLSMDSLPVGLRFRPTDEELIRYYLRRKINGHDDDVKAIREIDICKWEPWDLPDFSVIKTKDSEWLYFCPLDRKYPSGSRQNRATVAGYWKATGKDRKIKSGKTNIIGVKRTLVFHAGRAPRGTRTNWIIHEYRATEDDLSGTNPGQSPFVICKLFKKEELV
Sequence of GST-WRKY1(266-371) (Q9SI37 266-371): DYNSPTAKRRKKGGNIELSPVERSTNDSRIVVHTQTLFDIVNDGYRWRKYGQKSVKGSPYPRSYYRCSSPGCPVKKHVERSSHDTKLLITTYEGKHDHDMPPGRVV

For ATGACCGA, the binding signal with GST-WRKY1(266-371) came out at 0.405 E-score.

Turning to GGTCTGAC, in the test with GST-WRKY1(266-371), the binding signal was found to be 0.441 E-score.

With AGCGGTCA, the binding signal with GST-WRKY1(266-371) amounted to 0.422 E-score.

Take AAGTCCAC: the binding signal in the test with GST-WRKY1(266-371) is 0.418 E-score.

In the case of ATGACCGG, in the test with GST-WRKY1(266-371), the binding signal came out at 0.407 E-score.

In the case of CCGGGTCA, the binding signal in the test with GST-WRKY1(266-371) came to 0.443 E-score.

GACTTTGA: in the test with GST-WRKY1(266-371), the binding signal was 0.432 E-score.

As to CCTGGTCA, in the test with GST-WRKY1(266-371), the binding signal stood at 0.454 E-score.

As to CTGACCCA, the binding signal with GST-WRKY1(266-371) amounted to 0.401 E-score.

CTGACCTA: the binding signal with GST-WRKY1(266-371) was 0.413 E-score.

Turning to CTGACCAA, in the test with GST-WRKY1(266-371), the binding signal stood at 0.427 E-score.

For CTTGGTCA, the binding signal with GST-WRKY1(266-371) came out at 0.429 E-score.

Regarding CTGACCAG, the binding signal in the test with GST-WRKY1(266-371) was 0.444 E-score.

Turning to CCATTGAC, in the test with GST-WRKY1(266-371), the binding signal is 0.473 E-score.

AACGGTCA: in the test with GST-WRKY1(266-371), the binding signal was 0.435 E-score.

Regarding CGATGACC, in the test with GST-WRKY1(266-371), the binding signal amounted to 0.414 E-score.

Turning to GTCGGTCA, the binding signal with GST-WRKY1(266-371) is 0.45 E-score.

Take GTCAGACA: the binding signal with GST-WRKY1(266-371) was found to be 0.41 E-score.

With GCCGGTCA, in the test with GST-WRKY1(266-371), the binding signal turned out to be 0.459 E-score.

In the case of GACCGGTC, the binding signal in the test with GST-WRKY1(266-371) was 0.445 E-score.

In the case of GGAGTCAA, the binding signal with GST-WRKY1(266-371) was 0.476 E-score.

On to GTCAGCAA, for which the binding signal in the test with GST-WRKY1(266-371) worked out at 0.403 E-score.

For CGATTGAC, the binding signal in the test with GST-WRKY1(266-371) is 0.443 E-score.

As to GACCAGTC, the binding signal with GST-WRKY1(266-371) was 0.406 E-score.

GACGGTCA: the binding signal with GST-WRKY1(266-371) amounted to 0.462 E-score.

Take CGGTCATA: in the test with GST-WRKY1(266-371), the binding signal was 0.415 E-score.

Regarding ACCTTGAC, in the test with GST-WRKY1(266-371), the binding signal was 0.472 E-score.

Turning to GGTCAGAA, in the test with GST-WRKY1(266-371), the binding signal was 0.444 E-score.

With AGTCAGAG, the binding signal with GST-WRKY1(266-371) was 0.44 E-score.

On to CGGTCAGC, for which, in the test with GST-WRKY1(266-371), the binding signal turned out to be 0.458 E-score.

Turning to GCGGGTCA, the binding signal in the test with GST-WRKY1(266-371) was 0.421 E-score.

For TAGGGTCA, the binding signal in the test with GST-WRKY1(266-371) is 0.42 E-score.

As for GCTGACTA, in the test with GST-WRKY1(266-371), the binding signal was 0.417 E-score.

For the sequence GCTTTGAC, in the test with GST-WRKY1(266-371), the binding signal is 0.466 E-score.

For CAGTCAGC, the binding signal with GST-WRKY1(266-371) amounted to 0.406 E-score.

For the sequence GGCGGTCA, the binding signal with GST-WRKY1(266-371) stood at 0.428 E-score.

Take CCTTGACC: in the test with GST-WRKY1(266-371), the binding signal was found to be 0.487 E-score.

Turning to CGAAGACC, in the test with GST-WRKY1(266-371), the binding signal came to 0.436 E-score.

With AGTCTTCG, the binding signal in the test with GST-WRKY1(266-371) worked out at 0.427 E-score.

CTAAGTCA: the binding signal turned out to be 0.146 E-score with GST-NTL6(1-168) and 0.413 E-score with GST-WRKY1(266-371).

As for GGTCAAAC, the binding signal in the test with GST-ANAC092(1-176) is 0.0595 E-score; in the test with GST-ATAF1 NAC domain, 0.0641 E-score; in test [1], 0.0869 E-score; with GST-NST2(1-184) it was 0.0597 E-score; with GST-WRKY1(266-371) it was 0.494 E-score.

GTCAATGA: the binding signal with GST-NTL6(1-168) came to 0.0646 E-score; in the test with GST-WRKY1(266-371) it was 0.466 E-score.

As for GCATTGAC, the binding signal with GST-ANAC092(1-176) was 0.0797 E-score; with GST-ATAF1 NAC domain, 0.0849 E-score; in the test with GST-NST2(1-184), 0.0561 E-score; with GST-WRKY1(266-371) it was 0.47 E-score.

With AGTTGACC, the binding signal with GST-NTL6(1-168) was determined as 0.0645 E-score; with GST-WRKY1(266-371), 0.49 E-score.
